The values that follow come from PubChem BioAssay (NCI).

About 79,000 compounds went through this panel and 15% of them were active in at least one assay; those are over-represented in the sample as a whole. Values without a mark were called inactive. Calls of active or inactive are those of the source. Cut-off read from the data, not from the text of the source: active = growth inhibition above about 70%; inactive = the rest.

Assay [1] in a line: NCI Yeast Anticancer Drug Screen. Data for the rad50 strain (AID 155).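 Note: 0% = growth of vehicle-only cultures of the same strain.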 The note with it: S. cerevisiae rad50 strain growth inhibition, hits give high values. Summed up:
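Genetically altered yeast (DNA repair pathway); compound treatment; growth inhibition vs vehicle ctrl.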

A short description of assay [2]: NCI Yeast Anticancer Drug Screen. Data for the mec2-1 strain (AID 157). As to conditions: S. cerevisiae mec2-1 strain, hits give high values. The essentials:
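Growth inhibition is read against vehicle-treated controls after compound exposure of the mec2-1 yeast strain, which is defective in DNA damage repair or cell cycle control.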

The nature of assay [3]: NCI Yeast Anticancer Drug Screen. Data for the sgs1 mgt1 strain (AID 161).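 Note: 0% = growth of cultures given vehicle only.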 The note with it: S. cerevisiae sgs1 mgt1 strain, hits give high values. The essentials: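 This yeast growth screen uses a strain with defined DNA-repair lesions; compound-treated growth is compared with vehicle-treated growth.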
A short description of assay [4]: NCI Yeast Anticancer Drug Screen. Data for the cln2 rad14 strain (AID 165).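 Note: 0% = growth equal to vehicle treated cultures.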 The note with it: S. cerevisiae cln2 rad14 strain, hits give high values. Summed up:
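Growth inhibition, relative to vehicle-treated controls, is the read-out. The test organism is a yeast strain with defined genetic alterations, cln2 rad14.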

Assay [5] in a line: NCI Yeast Anticancer Drug Screen. Data for the bub3 strain (AID 167). As to conditions: S. cerevisiae bub3 mutant strain, hits give high values. The essentials: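 Yeast carrying a defined mutation is treated with each compound, and growth is compared with that of vehicle-exposed cells to give inhibition.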
The nature of assay [6]: NCI Yeast Anticancer Drug Screen. Data for the mlh1 rad18 strain (AID 175). As to conditions: S. cerevisiae mlh1 rad18 strain growth inhibition, hits give high values. Summed up:
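Cells of a genetically altered yeast strain, deficient in DNA damage repair, were treated with compound. Their growth was then compared with that of vehicle-treated cultures to give inhibition.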

[7] abbreviates: at 5.0 µM (retest, dose inferred, filed as 0.5).
The mark [8] stands for this setting: at 50.0 µM (retest, dose inferred, filed as 5.0).

In the case of `N#CCc1ccc2c(c1)Sc1ccccc1O2`, the growth inhibition in assay [1] (setting [7]) was -159%; in assay [1] (setting [8]) it was -54%; in assay [1] (at 50.0 µM), 90.5% (active); in assay [2] (setting [7]), -49%; in assay [2] (setting [8]) it was -26%; in assay [2] (at 50.0 µM), 31.8%. Further, the growth inhibition in assay [3] (setting [7]) was -58%; in assay [3] (setting [8]) it was -13%; in assay [3] (at 50.0 µM), 53%; in assay [4] (setting [7]) it was -57%; in assay [4] (setting [8]), -35%; in assay [4] (at 50.0 µM), -5.85%. Also, the growth inhibition in assay [5] (setting [7]) was -62%; in assay [5] (setting [8]) it was -33%; in assay [5] (at 50.0 µM), 50.2%; in assay [6] (setting [7]), -122%; in assay [6] (setting [8]) it was -45%; in assay [6] (at 50.0 µM) it was 73.8% (active).
On to `CCCCCCN(CCCCCC)CCCC(O)c1cccc2ccccc12` (stereo not given), for which the growth inhibition in assay [1] (setting [7]) is -2%; in assay [1] (setting [8]), -5%; in assay [1] (at 50.0 µM), 99.2% (active); in assay [2] (setting [7]), 2%; in assay [2] (setting [8]) it was 2%; in assay [2] (at 50.0 µM), 99.3% (active). Further, the growth inhibition was 0% in assay [3] (setting [7]); 1% in assay [3] (setting [8]); 99.2% (active) in assay [3] (at 50.0 µM); 0% in assay [4] (setting [7]); -3% in assay [4] (setting [8]); 99.2% (active) in assay [4] (at 50.0 µM). For the same compound, the growth inhibition in assay [5] (setting [7]) is -2%; in assay [5] (setting [8]), 2%; in assay [5] (at 50.0 µM), 97% (active); in assay [6] (setting [7]) it was 1%; in assay [6] (setting [8]), -3%; in assay [6] (at 50.0 µM) it was 99.2% (active).
As for `O=[N+]([O-])c1cc(CNCCO)c(O)c2ncccc12`, the growth inhibition in assay [1] (setting [7]) was 99% (active); in assay [1] (setting [8]), 99% (active); in assay [1] (at 50.0 µM) it was 98.7% (active); in assay [2] (setting [7]), 100% (active); in assay [2] (setting [8]) it was 99% (active); in assay [2] (at 50.0 µM) it was 99.3% (active). Further, the growth inhibition in assay [3] (setting [7]) was 99% (active); in assay [3] (setting [8]) it was 99% (active); in assay [3] (at 50.0 µM), 99.2% (active); in assay [4] (setting [7]) it was 95% (active); in assay [4] (setting [8]) it was 98% (active); in assay [4] (at 50.0 µM), 97.9% (active). The growth inhibition is 99% (active) in assay [5] (setting [7]); 99% (active) in assay [5] (setting [8]); 99% (active) in assay [5] (at 50.0 µM); 99% (active) in assay [6] (setting [7]); 99% (active) in assay [6] (setting [8]); 98.8% (active) in assay [6] (at 50.0 µM).
As for `O=C1SC(c2ccccc2)=S=C1c1ccccc1`, the growth inhibition was 18% in assay [1] (setting [7]); 28% in assay [1] (setting [8]); 40% in assay [1] (at 50.0 µM); 24% in assay [2] (setting [7]); 39% in assay [2] (setting [8]); 46.8% in assay [2] (at 50.0 µM). Moreover, the growth inhibition was 21% in assay [3] (setting [7]); 44% in assay [3] (setting [8]); 37.4% in assay [3] (at 50.0 µM); 13% in assay [4] (setting [7]); 13% in assay [4] (setting [8]); 24.6% in assay [4] (at 50.0 µM). Also, the growth inhibition in assay [5] (setting [7]) is 20%; in assay [5] (setting [8]), 54%; in assay [5] (at 50.0 µM), 13.8%; in assay [6] (setting [7]) it was 33%; in assay [6] (setting [8]), 38%; in assay [6] (at 50.0 µM), -25.4%.
In the case of `COc1ccc(C(c2ccc(N(C)C)cc2)c2ccc(N(C)C)cc2)cc1`, the growth inhibition in assay [1] (setting [7]) is 97% (active); in assay [1] (setting [8]) it was 85% (active); in assay [1] (at 50.0 µM), 93.5% (active); in assay [2] (setting [7]) it was 98% (active); in assay [2] (setting [8]), 88% (active); in assay [2] (at 50.0 µM), 93% (active). For the same compound, the growth inhibition in assay [3] (setting [7]) was 99% (active); in assay [3] (setting [8]), 89% (active); in assay [3] (at 50.0 µM) it was 94% (active); in assay [4] (setting [7]), 98% (active); in assay [4] (setting [8]), 85% (active); in assay [4] (at 50.0 µM), 41.6%. The growth inhibition in assay [5] (setting [7]) is 99% (active); in assay [5] (setting [8]), 90% (active); in assay [5] (at 50.0 µM), 94.5% (active); in assay [6] (setting [7]), 99% (active); in assay [6] (setting [8]), 87% (active); in assay [6] (at 50.0 µM) it was 73.2% (active).
With `Nc1ccc(-c2ccc(Cl)cc2)cc1`, the growth inhibition in assay [1] (setting [7]) was 0%; in assay [1] (setting [8]), 96% (active); in assay [1] (at 50.0 µM), 96.7% (active); in assay [2] (setting [7]), -2%; in assay [2] (setting [8]) it was 61%; in assay [2] (at 50.0 µM), 78.7% (active). Also, the growth inhibition in assay [3] (setting [7]) is -1%; in assay [3] (setting [8]), 78% (active); in assay [3] (at 50.0 µM) it was 94.5% (active); in assay [4] (setting [7]), -6%; in assay [4] (setting [8]), 93% (active); in assay [4] (at 50.0 µM) it was 92.2% (active). Further, the growth inhibition in assay [5] (setting [7]) was 4%; in assay [5] (setting [8]), 61%; in assay [5] (at 50.0 µM), 96.9% (active); in assay [6] (setting [7]), -1%; in assay [6] (setting [8]), 95% (active); in assay [6] (at 50.0 µM) it was 93.3% (active).
Regarding `Cc1ccc(S(=O)(=O)CC(=O)CC(=O)C(=O)Nc2cc(C)ccc2C)cc1`, the growth inhibition is -1% in assay [1] (setting [7]); 4% in assay [1] (setting [8]); 34.2% in assay [1] (at 50.0 µM); -2% in assay [2] (setting [7]); -8% in assay [2] (setting [8]); 9.95% in assay [2] (at 50.0 µM). In addition, the growth inhibition was -2% in assay [3] (setting [7]); 0% in assay [3] (setting [8]); 17.9% in assay [3] (at 50.0 µM); -3% in assay [4] (setting [7]); -1% in assay [4] (setting [8]); 1.85% in assay [4] (at 50.0 µM). For the same compound, the growth inhibition was -2% in assay [5] (setting [7]); -2% in assay [5] (setting [8]); -0.55% in assay [5] (at 50.0 µM); -2% in assay [6] (setting [7]); -2% in assay [6] (setting [8]); 12.6% in assay [6] (at 50.0 µM).
Take `C=C1CC[C@@H](Br)C(C)(C)[C@]12CCC(C)(O)C(Cl)C2` (stereo not given in full): the growth inhibition is -3% in assay [1] (setting [7]); 34% in assay [1] (setting [8]); 91.7% (active) in assay [1] (at 50.0 µM); 16% in assay [2] (setting [7]); 30% in assay [2] (setting [8]); 93.5% (active) in assay [2] (at 50.0 µM). The growth inhibition was 10% in assay [3] (setting [7]); 44% in assay [3] (setting [8]); 92.2% (active) in assay [3] (at 50.0 µM); 31% in assay [4] (setting [7]); 44% in assay [4] (setting [8]); 90.9% (active) in assay [4] (at 50.0 µM). Besides, the growth inhibition was 6% in assay [5] (setting [7]); 72% (active) in assay [5] (setting [8]); 92% (active) in assay [5] (at 50.0 µM); -25% in assay [6] (setting [7]); 41% in assay [6] (setting [8]); 91% (active) in assay [6] (at 50.0 µM).
With `O=C1C=CC(=O)C(c2ccccc2)=C1`, the growth inhibition was 12% in assay [1] (setting [7]); 99% (active) in assay [1] (setting [8]); 99.5% (active) in assay [1] (at 50.0 µM); 24% in assay [2] (setting [7]); 99% (active) in assay [2] (setting [8]); 99.5% (active) in assay [2] (at 50.0 µM). The growth inhibition was 18% in assay [3] (setting [7]); 99% (active) in assay [3] (setting [8]); 99.5% (active) in assay [3] (at 50.0 µM); 16% in assay [4] (setting [7]); 99% (active) in assay [4] (setting [8]); 98.8% (active) in assay [4] (at 50.0 µM). The growth inhibition is 3% in assay [5] (setting [7]); 99% (active) in assay [5] (setting [8]); 99.5% (active) in assay [5] (at 50.0 µM); 18% in assay [6] (setting [7]); 99% (active) in assay [6] (setting [8]); 99.2% (active) in assay [6] (at 50.0 µM).
`CS(=O)(=O)C(c1nc2nnc(NC(=O)Nc3ccc(Cl)cc3)n2[nH]c1=O)c1nc2nnc(NC(=O)Nc3ccc(Cl)cc3)n2[nH]c1=O`: the growth inhibition in assay [1] (setting [7]) is -14%; in assay [1] (setting [8]), 11%; in assay [1] (at 50.0 µM) it was 32.2%; in assay [2] (setting [7]) it was -20%; in assay [2] (setting [8]), 23%; in assay [2] (at 50.0 µM), 74.5% (active). For the same compound, the growth inhibition in assay [3] (setting [7]) was 1%; in assay [3] (setting [8]), -7%; in assay [3] (at 50.0 µM) it was 24.6%; in assay [4] (setting [7]), -36%; in assay [4] (setting [8]) it was 3%; in assay [4] (at 50.0 µM), 30.6%. Further, the growth inhibition in assay [5] (setting [7]) was -41%; in assay [5] (setting [8]), 19%; in assay [5] (at 50.0 µM), 71.3% (active); in assay [6] (setting [7]), -19%; in assay [6] (setting [8]), 32%; in assay [6] (at 50.0 µM), 62.5%.
